# Data from PubChem BioAssay (Tox21).
# Inconclusive results are not listed. The source made the active and inactive calls. Unless noted, calls come from the whole dose curve; as a rule, active = well fitted inhibition curve with a large enough effect in the repeat runs (not every such curve was filed as active); inconclusive = weak or mixed curves; inactive = flat fitted curve, though single readings scatter.
# System: not listed separately
# Assay: qHTS assay to identify small molecule agonists of the TGF-beta/Smad signaling pathway - cell viability counter screen (AID 1346829; active = well fitted cell-killing curve with a large enough effect in the repeat runs; note: top concentration of the series differs between compounds; nearly all actives have a fitted effect of over 45% in size)
# Conditions: SBE-bla HEK293T viability, CellTiter-Glo luminescence, 5 h; series mostly up to 76.8 µM; activity change, negative = cytotoxicity: at the top concentration
# In short: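 CellTiter-Glo luminescence readout; SBE-bla HEK 293T cells, overnight plating, compound 5 hr at 37 C/5% CO2, then bla substrate 2 hr RT, then CellTiter-Glo 30 min RT.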
# % is set by controls: 0 for no effect and ±100 for the full control effect.
row,Compound,"activity change, negative = cytotoxicity"
1,CC(=O)O[C@H]1CC[C@@]2(C)C(=CC[C@@H]3[C@@H]2CC[C@]2(C)C(C(C)=O)=CC[C@@H]32)C1,-28.3% [at 35.3 µM] (inactive)
2,Clc1cccc(-c2cc(Cl)cc(Cl)c2)c1,-11.4% (inactive)
3,CCCCCCCCCCCCOCCOS(=O)(=O)O,3.37% (inactive)
4,OCCN1CCN(CCO)CC1,7.71% (inactive)
5,O=C1N(c2ccccc2)c2ccccc2C1(Cc1ccncc1)Cc1ccncc1,14.8% [at 35.3 µM] (inactive)
6,COc1ccccc1OCC(O)COC(N)=O (configuration not stated),11% [at 35.3 µM] (inactive)
7,CC(=O)N[C@@H](CC(C)C)C(=O)O,-0.593% [at 35.3 µM] (inactive)
8,C[C@]12CCC(=O)C=C1CC[C@@H]1[C@@H]2CC[C@@]2(C)[C@H]1CC[C@]2(O)C(=O)CO,8.39% [at 35.3 µM] (inactive)
9,CCCC1CCC(=O)O1 (configuration not stated),1.54% (inactive)
10,CC(C)S,-0.879% (inactive)
11,COC(=O)C(C)O (configuration not stated),0.0051% (inactive)
12,CCOc1ccc(OCC)c(Cl)c1,0.426% (inactive)
13,c1ccc(CN(CC2=NCCN2)c2ccccc2)cc1,12.2% [at 35.3 µM] (inactive)
14,Cc1cc2nc(N)sc2cc1C,-16.2% (inactive)
15,O=Cc1ccc(F)c(Br)c1,0.574% (inactive)
16,CC(C)O,8.4% (inactive)
17,CC(C)C[C@H](NC(=O)OCC1c2ccccc2-c2ccccc21)C(=O)O,11.4% (inactive)
18,C1CSCCS1,-0.956% (inactive)
19,CC(C)C(=O)OCC(C)(C)C(O)C(C)C (configuration not stated),15.8% (inactive)
20,COC(C)CCO (configuration not stated),1.05% (inactive)
21,O=C(Cl)c1cccc([N+](=O)[O-])c1,-2.49% (inactive)
22,OC[C@H]1O[C@@H](O[C@H]2[C@H](O)[C@@H](O)[C@H](O)O[C@@H]2CO)[C@H](O)[C@@H](O)[C@H]1O,0.417% (inactive)
23,NC(Cc1ccc(F)cc1)C(=O)O (configuration not stated),4.18% [at 6.97 µM] (inactive)
24,O=C1C=CC(=O)O1,0.624% (inactive)
25,CCC(=O)c1ccc2c(c1)N(CCCN(C)C)c1ccccc1S2,1.88% [at 35.3 µM] (inactive)
26,CC1=C2[C@H](/C=C(\C)C(=O)O)CC[C@@H](C)[C@H]2CC1,-3.26% (inactive)
27,O=C(O)CN(CCN(CC(=O)O)CC(=O)O)CCN(CC(=O)O)CC(=O)O,9.66% [at 15.8 µM] (inactive)
28,CCN(CC)C(=O)N(CC)CC,1.13% (inactive)
29,COC(=O)/C=C(/C)N,0.146% [at 35.3 µM] (inactive)
30,Cc1nc(-c2ccccn2)ncc1C(=O)Nn1cc(C)c2cc(F)ccc21,-6.39% (inactive)

# System: not listed separately
# Assay: qHTS assay to identify small molecule agonists of the TGF-beta/Smad signaling pathway (AID 1346859; active = well fitted activation curve with a large enough effect in the signal ratio in the repeat runs, not every such curve was filed as active; the % refers to the signal ratio)
# Conditions: SBE-bla HEK293T, TGF-beta/Smad beta-lactamase reporter, 5 h; series mostly up to 76.8 µM; activation: at the top concentration
# In short: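 Beta-lactamase reporter activity downstream of Smad binding elements was measured in stably transfected HEK 293T cells; compounds were incubated for 5 hr, substrate for 2 hr at room temperature.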
row,Compound,activation
1,CCCCC(CC)COC(=O)COc1cc(Cl)c(Cl)cc1Cl (configuration not stated),-1.64% (inactive)
2,Clc1cccc(-c2cc(Cl)cc(Cl)c2)c1,0.186% (inactive)
3,CCCCCCCCCCCCOCCOS(=O)(=O)O,1.68% (inactive)
4,CN(C)CC[C@@H](c1ccc(Cl)cc1)c1ccccn1,5% [at 35.3 µM] (inactive)
5,CC/C=C\CCOC(=O)C(C)C,1.9% (inactive)
6,OCCN1CCN(CCO)CC1,0.373% (inactive)
7,O=C1N(c2ccccc2)c2ccccc2C1(Cc1ccncc1)Cc1ccncc1,0.413% [at 35.3 µM] (inactive)
8,COc1ccccc1OCC(O)COC(N)=O (configuration not stated),0.573% [at 35.3 µM] (inactive)
9,CC(=O)N[C@@H](CC(C)C)C(=O)O,0.257% [at 35.3 µM] (inactive)
10,C[C@]12CCC(=O)C=C1CC[C@@H]1[C@@H]2CC[C@@]2(C)[C@H]1CC[C@]2(O)C(=O)CO,3.46% [at 35.3 µM] (inactive)
11,CCCC1CCC(=O)O1 (configuration not stated),0.161% (inactive)
12,CC(C)S,-0.241% (inactive)
13,COC(=O)C(C)O (configuration not stated),-0.519% (inactive)
14,CCOc1ccc(OCC)c(Cl)c1,3.42% (inactive)
15,Cc1nc(N)nc(N)c1-c1ccc(Cl)c(Cl)c1,0.432% [at 35.3 µM] (inactive)
16,c1ccc(CN(CC2=NCCN2)c2ccccc2)cc1,1.14% [at 35.3 µM] (inactive)
17,Cc1cc2nc(N)sc2cc1C,-4.41% (inactive)
18,O=Cc1ccc(F)c(Br)c1,0.0774% (inactive)

row,Compound,activation
1,CCCCNc1cc(C(=O)O)cc(S(N)(=O)=O)c1Oc1ccccc1,-0.109% [at 35.3 µM] (inactive)
2,NCCC(O)(P(=O)(O)O)P(=O)(O)O,0.759% [at 35.3 µM] (inactive)
3,CC(C)O,0.776% (inactive)
4,C1CSCCS1,1.36% (inactive)
5,CC(C)C(=O)OCC(C)(C)C(O)C(C)C (configuration not stated),2.57% (inactive)
6,COC(C)CCO (configuration not stated),4.69% (inactive)
7,O=C(Cl)c1cccc([N+](=O)[O-])c1,1.29% (inactive)
8,OC[C@H]1O[C@@H](O[C@H]2[C@H](O)[C@@H](O)[C@H](O)O[C@@H]2CO)[C@H](O)[C@@H](O)[C@H]1O,-0.178% (inactive)
9,NC(Cc1ccc(F)cc1)C(=O)O (configuration not stated),-0.692% [at 6.97 µM] (inactive)
10,O=C1C=CC(=O)O1,2.29% (inactive)
11,CCCCNCCCC,1.38% (inactive)
12,NNS(=O)(=O)c1ccc(Oc2ccc(S(=O)(=O)NN)cc2)cc1,0.183% (inactive)
13,CCC(=O)c1ccc2c(c1)N(CCCN(C)C)c1ccccc1S2,-0.156% [at 35.3 µM] (inactive)
14,OCCN(CCO)CCN(CCO)CCO,1.33% (inactive)
15,O=C(O)CN(CCN(CC(=O)O)CC(=O)O)CCN(CC(=O)O)CC(=O)O,3.97% [at 15.8 µM] (inactive)
16,CCN(CC)C(=O)N(CC)CC,1.42% (inactive)
17,COC(=O)/C=C(/C)N,3.77% [at 35.3 µM] (inactive)
18,Cc1nc(-c2ccccn2)ncc1C(=O)Nn1cc(C)c2cc(F)ccc21,-3.87% (inactive)

# Target: Thyrotropin-releasing hormone receptor (Homo sapiens) (UniProt P34981)
# Sequence (P34981 whole entry, looked up): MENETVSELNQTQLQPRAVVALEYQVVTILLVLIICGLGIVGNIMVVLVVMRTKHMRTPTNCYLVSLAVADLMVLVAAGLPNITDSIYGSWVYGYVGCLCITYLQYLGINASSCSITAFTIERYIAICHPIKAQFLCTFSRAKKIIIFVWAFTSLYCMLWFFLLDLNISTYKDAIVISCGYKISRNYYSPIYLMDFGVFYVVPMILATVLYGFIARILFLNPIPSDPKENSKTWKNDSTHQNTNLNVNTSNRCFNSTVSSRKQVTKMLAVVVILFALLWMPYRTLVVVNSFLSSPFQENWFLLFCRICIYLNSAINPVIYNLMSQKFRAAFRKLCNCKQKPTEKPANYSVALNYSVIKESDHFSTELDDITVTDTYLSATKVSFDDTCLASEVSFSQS
# Assay: qHTS assay to identify small molecule antagonists of the thyrotropin-releasing hormone receptor (TRHR) signaling pathway (AID 1346877)
# Conditions: TRHR-HEK293, TRH-induced calcium fluorescence, antagonist mode; series mostly up to 51.3 µM; activity, negative = inhibition: at the top concentration
# In short: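 TRHR-expressing HEK293 cells loaded with calcium dye for 2 h at 37 C; compounds pre-incubated 5 min at room temperature before TRH challenge at 1 nM final. Intracellular calcium fluorescence read kinetically for 3 min; 15 concentrations in triplicate.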
row,Compound,"activity, negative = inhibition"
1,CC(=O)O[C@H]1CC[C@@]2(C)C(=CC[C@@H]3[C@@H]2CC[C@]2(C)C(C(C)=O)=CC[C@@H]32)C1,-5.34% [at 23.6 µM] (inactive)
2,CCCCC(CC)COC(=O)COc1cc(Cl)c(Cl)cc1Cl (configuration not stated),-2.52% (inactive)
3,Clc1cccc(-c2cc(Cl)cc(Cl)c2)c1,-7.35% (inactive)
4,CN(C)CC[C@@H](c1ccc(Cl)cc1)c1ccccn1,1.03% [at 23.6 µM] (inactive)
5,CC/C=C\CCOC(=O)C(C)C,-3.67% (inactive)
6,OCCN1CCN(CCO)CC1,4.28% (inactive)
7,O=C1N(c2ccccc2)c2ccccc2C1(Cc1ccncc1)Cc1ccncc1,2.01% [at 23.6 µM] (inactive)
8,COc1ccccc1OCC(O)COC(N)=O (configuration not stated),1.03% [at 23.6 µM] (inactive)
9,CC(=O)N[C@@H](CC(C)C)C(=O)O,-0.12% [at 23.6 µM] (inactive)
10,C[C@]12CCC(=O)C=C1CC[C@@H]1[C@@H]2CC[C@@]2(C)[C@H]1CC[C@]2(O)C(=O)CO,1.66% [at 23.6 µM] (inactive)
11,CCCC1CCC(=O)O1 (configuration not stated),-0.76% (inactive)
12,CC(C)S,-3.09% (inactive)
13,COC(=O)C(C)O (configuration not stated),-1.07% (inactive)
14,CCOc1ccc(OCC)c(Cl)c1,-9.36% (inactive)
15,Cc1nc(N)nc(N)c1-c1ccc(Cl)c(Cl)c1,-1.55% [at 23.6 µM] (inactive)
16,O=Cc1ccc(F)c(Br)c1,4.59% (inactive)

row,Compound,"activity, negative = inhibition"
1,CCCCNc1cc(C(=O)O)cc(S(N)(=O)=O)c1Oc1ccccc1,2.52% [at 23.6 µM] (inactive)
2,CC(C)O,-1.87% (inactive)
3,CC(C)C(=O)OCC(C)(C)C(O)C(C)C (configuration not stated),4.53% (inactive)
4,COC(C)CCO (configuration not stated),-1.48% (inactive)
5,OC[C@H]1O[C@@H](O[C@H]2[C@H](O)[C@@H](O)[C@H](O)O[C@@H]2CO)[C@H](O)[C@@H](O)[C@H]1O,-3.16% (inactive)
6,NC(Cc1ccc(F)cc1)C(=O)O (configuration not stated),-1.45% [at 4.65 µM] (inactive)
7,O=C1C=CC(=O)O1,0.827% (inactive)
8,CCCCNCCCC,12.3% (inactive)
9,NNS(=O)(=O)c1ccc(Oc2ccc(S(=O)(=O)NN)cc2)cc1,2.06% (inactive)
10,CCC(=O)c1ccc2c(c1)N(CCCN(C)C)c1ccccc1S2,3.01% [at 23.6 µM] (inactive)
11,OCCN(CCO)CCN(CCO)CCO,2.77% (inactive)
12,CC1=C2[C@H](/C=C(\C)C(=O)O)CC[C@@H](C)[C@H]2CC1,2.45% (inactive)
13,O=C(O)CN(CCN(CC(=O)O)CC(=O)O)CCN(CC(=O)O)CC(=O)O,0.832% [at 10.5 µM] (inactive)
14,COC(=O)/C=C(/C)N,-1.32% [at 23.6 µM] (inactive)
15,Cc1nc(-c2ccccn2)ncc1C(=O)Nn1cc(C)c2cc(F)ccc21,0.852% (inactive)
